Screen size: about 350,000 compounds; about 5,500 (1.6%) were called active. This is one part of a sample in which actives are shown more often than they occur.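 The calls were made as follows: active = significant combined selectivity score with lowered wild-type GFP, culture density cut under 30%, mutant RFP and density less affected; inactive = any of these conditions unmet.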

A short description of this assay: GFP drop in mixed WT/humanized-ribosome E. coli culture – GFP/RFP fluorescence, OD600, single point, bacterial rRNA inhibitor project, primary screen (AID 720706). The conditions noted are these: E. coli WT GFP vs humanized-ribosome RFP mutants, 24 h; GFP signal change (wild-type ribosome): stronger effect = lower value, DMSO median 0, no signal -100; OD600 change: measured here: OD600 growth, DMSO median 0, no signal -100; RFP signal change: measured here: RFP humanized mutant strains, DMSO median 0, no signal -100, concentration not given here.
As for `COc1ccc2c(c1)c1ncn(Cc3ccccn3)c(=O)c1n2C`, the GFP signal change (wild-type ribosome) was -22.5% (active), the OD600 change is -10.5% and the RFP signal change is -3.41%.

Turning to `O=c1ccc2cc(S(=O)(=O)Nc3ccccc3F)ccc2o1`, the GFP signal change (wild-type ribosome) was 6.96% (inactive), the OD600 change is 12.1% and the RFP signal change was 8.39%.

With `C[C@H](NC(=O)[C@H]1N[C@H]2c3ccc(-c4ccc(C(=O)N(C)C)cc4)c(=O)n3C[C@H]2[C@@H]1CO)c1ccccc1`, the GFP signal change (wild-type ribosome) is 1.87% (inactive), the OD600 change is 7.26% and the RFP signal change was -1.73%.

Regarding `O=[N+]([O-])c1cc2ccccc2nc1-c1ccccc1`, the GFP signal change (wild-type ribosome) is 11.2% (inactive), the OD600 change came out at -0.7% and the RFP signal change was determined as -0.455%.

For `COc1ccc2c3c(n(C)c2c1)[C@@H](CO)N(C(C)=O)CC31CCN(Cc2ccc(Cl)cc2)CC1`, the GFP signal change (wild-type ribosome) was -1.69% (inactive), the OD600 change was -3.51% and the RFP signal change stood at 1.83%.

Regarding `Cc1nn(C)cc1C(=O)Nc1ccccc1Br`, the GFP signal change (wild-type ribosome) is 1.8% (inactive), the OD600 change is 6.79% and the RFP signal change is -7.21%.

As to `CC(C)(C)C(=O)/C(C#N)=C/c1ccc(O)cc1`, the GFP signal change (wild-type ribosome) is 19.8% (inactive), the OD600 change was 5.69% and the RFP signal change is -9.62%.

`COc1ccc2c3c([nH]c2c1)[C@@H](CO)N(C(=O)CC1CC1)CC31CCN(Cc2cccnc2)CC1`: the GFP signal change (wild-type ribosome) was 1.59% (inactive), the OD600 change was 3.97% and the RFP signal change turned out to be 3.46%.

For the compound `N#C[C@@H]1[C@H](c2ccc(-c3cccnc3)cc2)[C@H](CO)N1C(=O)C1CC1`, the GFP signal change (wild-type ribosome) is 1.69% (inactive), the OD600 change is -1.23% and the RFP signal change was 1.92%.

Regarding `CC(=O)Nc1ccc(CNc2nc(NCCN(C)C)nc3cc(-c4ccccc4)sc23)cc1`, the GFP signal change (wild-type ribosome) was -20.5% (active), the OD600 change is -5.3% and the RFP signal change was found to be 1.68%.

Consider `Cc1cc(-c2ccc(C)c(S(=O)(=O)NCCCN(Cc3ccccc3)C(C)C)c2)on1`, for which the GFP signal change (wild-type ribosome) is -6% (inactive), the OD600 change worked out at -18.2% and the RFP signal change was 1.25%.

Regarding `COc1ccc(CNC(=O)CN(Cc2ccccc2Cl)C(=O)c2csnn2)cc1`, the GFP signal change (wild-type ribosome) was 6.12% (inactive), the OD600 change came to 13.2% and the RFP signal change was 1.92%.

Regarding `CCOC(=O)C1(CCOc2ccccc2)CCN(Cc2cc(OC)cc(OC)c2)CC1`, the GFP signal change (wild-type ribosome) is -33.8% (active), the OD600 change is -25.8% and the RFP signal change came out at -6.01%.

For the compound `COCCNc1nc(NCc2ccc(NC(C)=O)cc2)c2sccc2n1`, the GFP signal change (wild-type ribosome) is 31.4% (inactive), the OD600 change is 15.7% and the RFP signal change was 6.28%.

Regarding `O=C(C[C@H]1CC[C@@H](NC(=O)Cc2ccccn2)[C@H](CO)O1)NCCc1ccccc1`, the GFP signal change (wild-type ribosome) is -0.355% (inactive), the OD600 change came to -12% and the RFP signal change was -1.51%.

`C[C@H]1CN([C@@H](C)CO)C(=O)Cc2cc(NC(=O)Cc3ccccc3)ccc2O[C@H]1CN(C)S(=O)(=O)c1ccc(Cl)cc1`: the GFP signal change (wild-type ribosome) is 6.12% (inactive), the OD600 change amounted to 0.505% and the RFP signal change is -2.09%.

In the case of `CO[C@H]1CN(C)C(=O)c2cc(NC(=O)c3cnccn3)ccc2OC[C@@H](C)N(CC2CC2)C[C@@H]1C`, the GFP signal change (wild-type ribosome) was 1.98% (inactive), the OD600 change is -3.03% and the RFP signal change is -2.31%.

As to `CCn1c2ccccc2c2cc(NC(=O)COC(=O)c3cc(S(=O)(=O)N4CCCCC4)ccc3Cl)ccc21`, the GFP signal change (wild-type ribosome) is 10.5% (inactive), the OD600 change is 8.82% and the RFP signal change is 4.22%.

`CC(C)=N/N=C1/NC(=O)C(Cc2ccccc2)S1` (centres undefined): the GFP signal change (wild-type ribosome) was 5.19% (inactive), the OD600 change was 0.06% and the RFP signal change was 4.42%.

Take `O=C(C[C@H]1C=C[C@H](NC(=O)C2CCOCC2)[C@@H](CO)O1)NCC1CC1`: the GFP signal change (wild-type ribosome) was -0.532% (inactive), the OD600 change is 2.38% and the RFP signal change amounted to 0.125%.

On to `CC(C)NC(=O)Nc1ccc2c(c1)C(=O)N([C@@H](C)CO)C[C@@H](C)[C@H](CN(C)Cc1ccc(Cl)c(Cl)c1)O2`, for which the GFP signal change (wild-type ribosome) was -11.4% (inactive), the OD600 change was found to be -58.1% and the RFP signal change was found to be 26%.

As for `Cn1cc(CCC(=O)NCc2ccc3c(c2)OCO3)c2ccccc21`, the GFP signal change (wild-type ribosome) was -21.5% (active), the OD600 change is -10.6% and the RFP signal change was 2.95%.

As to `COc1ccc(CN(C)C[C@@H]2Oc3ccc(NS(=O)(=O)c4cn(C)cn4)cc3C(=O)N([C@@H](C)CO)C[C@H]2C)cc1`, the GFP signal change (wild-type ribosome) was -0.89% (inactive), the OD600 change is 10.2% and the RFP signal change is -0.875%.

As to `CNC(=O)c1cccc2nc3ccccc3nc12`, the GFP signal change (wild-type ribosome) is -23.6% (active), the OD600 change was -17.7% and the RFP signal change is -6.61%.

As to `Cc1[nH]c2ccccc2c1/C=C(/C#N)C(=O)NC(C)C`, the GFP signal change (wild-type ribosome) is -4.98% (inactive), the OD600 change is 5.32% and the RFP signal change is -3.18%.

Consider `Cc1cc([N+](=O)[O-])ccc1NS(=O)(=O)c1ccccc1`, for which the GFP signal change (wild-type ribosome) is -10.6% (inactive), the OD600 change is -35.5% and the RFP signal change is -7.16%.

`C[C@@H]1CCCCO[C@H](CN(C)S(=O)(=O)c2ccc(Cl)cc2)[C@H](C)CN([C@@H](C)CO)C(=O)c2cc(NS(=O)(=O)c3cn(C)cn3)ccc2O1`: the GFP signal change (wild-type ribosome) is -4.15% (inactive), the OD600 change was -10.5% and the RFP signal change was 3.24%.

With `O=C(Nc1ccc(N2CCN(C(=O)c3ccccc3)CC2)c(Cl)c1)c1ncn[nH]1`, the GFP signal change (wild-type ribosome) was -24.4% (active), the OD600 change is -14.7% and the RFP signal change is 0.07%.

As for `CC(C)c1ccc(NS(=O)(=O)c2cn(C)c(=O)n(C)c2=O)cc1`, the GFP signal change (wild-type ribosome) is 4.95% (inactive), the OD600 change came out at 14.4% and the RFP signal change is -3.23%.

Regarding `O=C(Cc1cccs1)N/N=C/c1ccc(OCc2ccccc2)cc1`, the GFP signal change (wild-type ribosome) is 6.88% (inactive), the OD600 change came to -2.65% and the RFP signal change is -8.12%.

As to `C/C=C/c1ccc2c(c1)[C@H]1[C@H](CCN1S(=O)(=O)c1cn(C)cn1)[C@H](CO)N2`, the GFP signal change (wild-type ribosome) is 13.7% (inactive), the OD600 change is 27.2% and the RFP signal change is 4.63%.

Regarding `Cc1noc(C)c1S(=O)(=O)Nc1ccc2c(c1)C(=O)N([C@@H](C)CO)C[C@@H](C)[C@@H](CN(C)S(=O)(=O)c1ccccc1)OCCCC[C@H](C)O2`, the GFP signal change (wild-type ribosome) is -1.55% (inactive), the OD600 change is -7.72% and the RFP signal change came out at -2%.

As to `CN1c2ccc(Br)cc2[C@H]2[C@H](CCN2S(=O)(=O)c2ccc(F)cc2)[C@@H]1CO`, the GFP signal change (wild-type ribosome) is -56.1% (inactive), the OD600 change is -75.9% and the RFP signal change is -12.6%.

The record behind these values is PubChem BioAssay AID720706 (Broad Institute, 2013).
